This note sets out measurements from PubChem BioAssay AID547 (Emory University Molecular Libraries Screening Center, 2006).

The campaign covered roughly 1,300 compounds. About 10 (0.8%) were called active. This excerpt belongs to a sample that is enriched for actives. Unmarked numbers belong to inactive results. How the calls were made is not given here.

The target of the assay is Chaperone protein DnaK (Escherichia coli (strain K12)) (UniProt P0A6Y8). Description: blockers of bacterial DnaK function – luminescence, E. coli K12, primary screen (AID 547).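 Further: tested at 10 µM.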 The conditions noted are these: DnaK chaperone assay, luminescence read-out; hits give low values.
`Clc1ccc2c(c1)C(N1CCNCC1)=Nc1ccccc1O2`: the luminescence is 3.1e+06 cps.

Consider `CC1(NCC(O)COc2cccc3[nH]ccc23)CCC(C(C)(C)NC(=O)CBr)CC1` (configuration not stated), for which the luminescence was 2.2e+06 cps. Take `C=C[C@H]1CN2CCC1C[C@@H]2[C@@H](O)c1ccnc2ccc(OC)cc12` (some centres not stated): the luminescence was 2.3e+06 cps.

As to `Nc1nc(Cl)nc2c1ncn2[C@@H]1O[C@H](CO)[C@H](O)C1O` (some centres not stated), the luminescence was 2.7e+06 cps. On to `CC1C(=O)N(C)C(=O)c2nc[nH]c21` (configuration not stated), for which the luminescence was 2.4e+06 cps.

As to `Cc1nc2n(c(=O)c1CCN1CCC(c3noc4cc(F)ccc34)CC1)CCCC2`, the luminescence is 2.6e+06 cps.

Turning to `N[C@@H](CC(=O)O)C(=O)O`, the luminescence was 2.4e+06 cps. The result for `O=c1n(CCCN2CCN(c3cccc(Cl)c3)CC2)nc2ccccn12` reads 2.5e+06 cps; that for `CCCCCCCCCCCCCCCCCC(=O)NCC(COP(=O)([O-])OCC[N+](C)(C)C)OCC` (configuration not stated), 2.8e+06 cps; that for `CC(C)NC[C@@H](O)c1ccc(O)c(O)c1`, 2.5e+06 cps. The result for `Fc1ccc([C@@H]2CCNC[C@H]2COc2ccc3c(c2)OCO3)cc1` reads 2.9e+06 cps; that for `Cn1c(=O)[nH]c2ncn(C)c2c1=O`, 2.8e+06 cps; that for `CCCCCCC/C=C\CCCCCCCCC(=O)O`, 1.7e+06 cps (active).

Turning to `CC(=O)O[C@H]1CC2(C)[C@@H](C[C@@H](O)[C@H]3[C@@]4(C)CC[C@@H](O)[C@@H](C)[C@@H]4CC[C@@]32C)C1=C(CCC=C(C)C)C(=O)O` (some centres not stated), the luminescence was 2.8e+06 cps. The result for `CCCCCCCCCCCCCCCC(=O)NCC(COP(=O)([O-])OCC[N+](C)(C)C)OCC` (configuration not stated) reads 1.9e+06 cps (active).

With `O=C(CCc1ccc(O)cc1)c1c(O)cc(O)cc1O`, the luminescence was 2.4e+06 cps. In the case of `c1ccc(-c2ccccn2)nc1`, the luminescence is 2.6e+06 cps. The result for `COCc1nc2c([nH]1)c(=O)n(C)c(=O)n2CC(C)C` reads 2.7e+06 cps. Under `CCCCC1C(=O)N(c2ccccc2)N(c2ccccc2)C1=O` stands 2.6e+06 cps; under `COc1ccc(NC(=O)/C=C/c2ccc(Cl)cc2)cc1`, 2.8e+06 cps. The result for `O=c1onc2cnc3ccccc3n12` reads 2.2e+06 cps; that for `CCCCN1CCC(COC(=O)c2cc(Cl)c(N)c3c2OCCO3)CC1`, 2.2e+06 cps. Consider `N.N.N.N.N.N.N.N.N.N.N.N.N.N.O.O.[Cl-].[Cl-].[Cl-].[Cl-].[Cl-].[Cl-].[Ru+4].[Ru+5].[Ru+5]`, for which the luminescence is 2.1e+06 cps. Under `O=C(O)c1cc([N+](=O)[O-])ccc1NCCCc1ccccc1` stands 2.6e+06 cps; under `O=C1N=C(O)CN1/N=C/c1ccc(-c2ccc([N+](=O)[O-])cc2)o1`, 3e+06 cps; under `O=C(Nc1ccc([N+](=O)[O-])cc1Cl)c1cc(Cl)ccc1O`, 1.7e+06 cps (active). `O=C(c1ccccc1)c1ccc2n1CCC2C(=O)O` (configuration not stated): the luminescence is 2.9e+06 cps. Under `NC(=O)CC[C@H](N)C(=O)O` stands 2.9e+06 cps; under `COc1cc2c(cc1OC)-c1cc(=Nc3c(C)cc(C)cc3C)n(C)c(=O)n1CC2`, 2.5e+06 cps. As to `NC1(C(=O)O)CCc2cc(C(=O)O)ccc21` (configuration not stated), the luminescence was 2.8e+06 cps. The result for `CCn1c(=O)[nH]c2cc(Cl)c(Cl)cc21` reads 3.1e+06 cps. The result for `C[C@]12CCC(=O)C=C1CC[C@@H]1[C@@H]2C(=O)C[C@@]2(C)[C@H]1CC[C@]2(O)C(=O)CO` reads 2.3e+06 cps. Under `CCN(CC)CCCC(C)Nc1c2ccc(Cl)cc2nc2ccc(OC)cc12` (configuration not stated) stands 2.3e+06 cps. Consider `CCN1CCc2nc(N)oc2CC1`, for which the luminescence is 2.6e+06 cps. Under `COc1ccccc1N1CCN(CCCCNS(=O)(=O)c2cccc3c(N(C)C)cccc23)CC1` stands 2.1e+06 cps; under `NC[C@H](O)c1ccc(O)c(O)c1`, 2.6e+06 cps. The result for `COc1cc(C(O)CO)ccc1O` (configuration not stated) reads 2.8e+06 cps; that for `O=c1[nH]c2cc(C(F)(F)F)ccc2n1-c1cc(C(F)(F)F)ccc1O`, 2.6e+06 cps; that for `C[C@]12CC[C@@H]3c4ccc(O)cc4CC[C@H]3[C@@H]1CC[C@@H]2O`, 2.9e+06 cps. With `CC(=O)N[C@@H](Cc1c[nH]c2ccccc12)C(=O)OCc1cc(C(F)(F)F)cc(C(F)(F)F)c1`, the luminescence is 2.8e+06 cps. The result for `CCC(NC(C)C)C(O)c1ccc(O)c(O)c1` (configuration not stated) reads 2.2e+06 cps. Regarding `Fc1ccc(C(OCCCc2cnc[nH]2)c2ccc(F)cc2)cc1`, the luminescence is 2.6e+06 cps. Consider `CC(C)(C)NCC(O)COc1nsnc1N1CCOCC1` (configuration not stated), for which the luminescence was 2.3e+06 cps. Take `COC(=O)C(N)Cc1ccc(Cl)cc1` (configuration not stated): the luminescence was 2.2e+06 cps. Under `COc1ccc(CCN(C)CCCC(C#N)(c2cc(OC)c(OC)c(OC)c2)C(C)C)cc1OC` (configuration not stated) stands 2.5e+06 cps; under `O=Nc1c(-c2c(O)[nH]c3ccccc23)[nH]c2ccccc12`, 2.9e+06 cps. Under `CN=c1nc(-c2ccccc2)n(-c2ccccc2)s1` stands 2.4e+06 cps; under `N=S(=O)(O)Cc1noc2ccccc12`, 2.1e+06 cps. With `N[C@@H](CCC(=O)N[C@H](CSN=O)C(=O)NCC(=O)O)C(=O)O`, the luminescence is 2.5e+06 cps. For `COc1ccccc1N1CCN(CCN2C(=O)CC3(CCCC3)CC2=O)CC1`, the luminescence was 3.1e+06 cps. Regarding `CNC(=O)[C@H]1O[C@@H](n2cnc3c(N)ncnc32)C(O)[C@H]1O` (some centres not stated), the luminescence was 2.5e+06 cps. Under `O=C(O)c1cc(=O)cc(C(=O)O)[nH]1` stands 2.7e+06 cps; under `Cn1cnc2c(NC3CCCC3)ncnc21`, 2.5e+06 cps; under `CN(C)c1cc2c(Nc3ccc4c(cnn4Cc4ccccc4)c3)ncnc2cn1`, 3e+06 cps. Under `CN1CCCC1CCOC(C)(c1ccccc1)c1ccc(Cl)cc1` (configuration not stated) stands 2.5e+06 cps. On to `Cc1cc(N)c2ccccc2[n+]1CCCCCCCCCCCCCC[n+]1c(C)cc(N)c2ccccc21`, for which the luminescence is 3e+06 cps. Turning to `CCCn1c(=O)c2[nH]c(-c3ccc(OCC(=O)Nc4ccc(C#N)cc4)cc3)nc2n(CCC)c1=O`, the luminescence was 2.3e+06 cps.
